High-throughput results deposited in PubChem by National Center for Advancing Translational Sciences (NCATS).
G9a inh – qHTS Assay for Inhibitors of Histone Lysine Methyltransferase G9a. Histone-lysine N-methyltransferase EHMT2 (Homo sapiens), Q96KQ7. G9a H3K9 monomethylation, AlphaScreen, 2 h. Potency, µM (top dose mostly 102 µM), hits mostly inhibitors. 350,000 compounds, 8.8% hits. AID 504332, 2011; also: nearly all actives have a fitted effect of over 75% in size
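Compounds were preincubated with 20 nM G9a for 15 min, after which biotinylated H3K9 peptide (500 nM) and SAM (20 uM) started a 2 h room-temperature reaction. Monomethylated product was quantified by antibody-based AlphaScreen chemiluminescence.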
L3MBTL1 block – qHTS Assay for the Inhibitors of L3MBTL1 | AlphaScreen L3MBTL1–H3K9me1 peptide binding | Potency, µM (titrated, usually from 57.1 µM), hits mostly inhibitors | 230,000 compounds, 0.66% hits; also: nearly all actives have a fitted effect of over 60% in size
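L3MBTL1 (50 nM) pre-complexed 30 min with biotinylated H3(1-15)K9me1 peptide (75 nM), then compounds added for 30 min at room temperature; AlphaScreen streptavidin donor/nickel chelate acceptor beads (10 ug/mL final) read after 30 min dark incubation.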
BAZ2B block – qHTS Assay for Inhibitors of BAZ2B; Bromodomain adjacent to zinc finger domain protein 2B (Homo sapiens), Q9UIF8; AlphaScreen BAZ2B-H3K14Ac peptide displacement; Potency, µM (doses to about 114 µM), most hits filed as inhibitors; 360,000 compounds, 4.4% hits; AID 504333, 2011; also: nearly all actives have a fitted effect of over 60% in size
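Compounds, titrated to a top concentration of 110 uM, were incubated 30 min at room temperature with preformed BAZ2B/acetyl-K14 H3 peptide complex (50 nM each). Proximity signal was measured by AlphaScreen after 20 min with beads.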
PI5P4K alpha inh – qHTS for Inhibitors of phosphatidylinositol 5-phosphate 4-kinase (PI5P4K) | Phosphatidylinositol 5-phosphate 4-kinase type-2 alpha (Homo sapiens), P48426 | PI5P4Kalpha enzyme, ADP-Glo luminescence, 60 min; stronger effect = lower value | max response, % | 330,000 compounds, 1.2% hits | AID 652105, 2013; active = max response of -50% or lower; inconclusive = between -30% and -50%; inactive = -30% or higher; also: value at the top dose of about 77 µM
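Controls without substrate or without enzyme flank wells where PI5P4Kalpha converts substrate using 5 microM ATP (final). Incubation lasts 60 minutes at room temperature; ADP formed is read by ADP-Glo luminescence.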
HP1b binding inh – HTS for Inhibitors of HP1-beta Chromodomain Interactions with Methylated Histone Tails. Chromobox protein homolog 1 (Homo sapiens), P83916. 390,000 compounds, 0.56% hits. AlphaScreen HP1-beta / biotin-H3K9me3 peptide binding. Potency, µM (series often up to 114 µM), actives largely listed as inhibitors; also: nearly all actives have a fitted effect of over 70% in size
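AlphaScreen: HP1-beta (50 nM) preformed 30 min with biotin-H3(1-18)K9me3 peptide (50 nM) in PBS pH 7.4, 0.01% Tween-20. Compound added for 30 min at RT, then streptavidin donor/nickel chelate acceptor beads (10 ug/mL) for 30 min.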
JMJD2A Tudor – qHTS Assay for Inhibitors of JMJD2A-Tudor Domain. Lysine-specific demethylase 4A (Homo sapiens), O75164. AlphaScreen JMJD2A-Tudor / H3K4me3 peptide binding. Potency, µM (series often up to 114 µM), usual class: inhibitors. 390,000 compounds, 4.4% hits; also: nearly all actives have a fitted effect of over 50% in size
Numbers stand for hits; – = inactive; ? = inconclusive; · = no result given; [ ] = dose if it differs, or a comment. Rows were chosen to be rich in hits. Some 11% of all compounds tested hit in one or more screens of this group. Unless noted, calls follow the shape of the dose curve; as a rule, active = well fitted inhibition curve with a large enough effect; inconclusive = small, poorly fitted or top-dose-only effect; inactive = no such curve, though single readings can be large or run the other way.

SMILES | G9a inh | L3MBTL1 block | BAZ2B block | PI5P4K alpha inh | HP1b binding inh | JMJD2A Tudor
Cc1ccc(NNS(=O)(=O)c2ccc(C)cc2)cc1 | 0.79µM | – | 20µM | -63 | ? | 3.2µM
O=C(CSc1nnc2scc(-c3ccccc3)n12)NCc1ccco1 | 79µM | – | – | – | – | –
CC1CCN(S(=O)(=O)c2ccc3nc(NCc4ccccc4)ccc3c2)CC1 | – | · | – | · | – | –
COc1ccc(-n2c(Cc3cccn3C)nnc2SCC(=O)Nc2cccc(C)c2C)cc1 | 45µM | – | ? | – | – | ?
O=C(NN=C1CCCC1)c1cc(O)cc(O)c1 | · | · | 79.4µM | -79.5 | ? | ?
CC(=O)c1ccc(NC(=O)C2CCC(CNS(=O)(=O)c3ccc4c(c3)CCCC(=O)N4)CC2)cc1 (stereo not drawn) | – | · | – | · | – | –
COc1cccc(NC(=S)/C(=C(\[O-])c2ccc(C)c([N+](=O)[O-])c2)[n+]2ccccc2)c1 | ? | · | ? | – | – | ?
CSCCC1NC2(C(=O)Nc3c2ccc(Cl)c3C)[C@@H]2C(=O)N(C3CCCC3)C(=O)[C@H]12 (stereo partly drawn) | ? | · | ? | · | – | ?
O=[N+]([O-])c1ccc2nc(-c3ccncc3)[nH]c2c1 | ? | – | – | – | – | –
O=C(Nc1ccccc1)N1CCC2(CC1)CCN(C(=O)c1cnccn1)CC2 | –[12.7 µM] | · | · | · | · | ·
COCCNC(=O)CN1C(=O)c2cccnc2Oc2ccc(Cl)cc21 | – | · | – | · | – | –
COc1ccc(NC(=O)C(=O)NCC(c2cccnc2)N2CCc3ccccc3C2)cc1 (stereo not drawn) | 14µM | · | 10µM | · | ? | 40µM
Cc1ccc(C(=O)NCC(=O)OCC(=O)c2cc(C)n(Cc3ccco3)c2C)cc1 | 45µM | – | ? | – | ? | ?
COc1ccc(N(CC(=O)N2CCCCCC2)S(C)(=O)=O)cc1Cl | · | – | – | – | – | –
CCOC(=O)C1CCCN(C(=O)CN2C(=O)COc3ccc(C(C)(C)C)cc32)C1 (stereo not drawn) | – | – | – | – | – | –
O=C(/C=C/c1ccc(O)c(O)c1)c1ccccc1O | 12.6µM | – | 39.8µM | – | 44.7µM | 3.55µM
CCOC(=O)c1ccc(N2N=C(C)/C(=C/C=C/c3ccco3)C2=O)cc1 | ? | 31.6µM | 6.31µM | – | ? | ?
CCN1CCCc2cc(CN(CCN3CCOCC3)C(=S)Nc3cccc(C)c3)ccc21 | ? | · | 8.91µM | – | ? | 11.2µM
C/C(=N\N=C(c1ccccc1)c1ccccc1)c1cccs1 | – | – | ? | · | – | –
COc1ccccc1CNC(=O)CCCn1nc(C)c2sc3ccccc3c2c1=O | – | · | – | · | – | –
Cc1cc(F)ccc1-n1nnc(C(N)=O)c1C | – | · | – | · | – | –
CN1CCN(c2ccc(NC(=O)c3ccccc3Br)cc2)CC1 | ? | · | – | – | – | –
O=C(O)c1cccc(O)c1O | · | · | · | – | – | ?
CC(=O)N1CCN(CCN=CC2=C(O)CC(c3cccs3)CC2=O)CC1 (stereo not drawn) | 50µM | – | – | – | – | –
Cc1cccc(-n2c(C)nc3cc(C(=O)NCCC4=CCCCC4)ccc32)c1 | – | · | – | · | – | –
SMILES | G9a inh | L3MBTL1 block | BAZ2B block | PI5P4K alpha inh | HP1b binding inh | JMJD2A Tudor
C=CCc1ccc(OCCCCCN2CCOCC2)c(OC)c1 | 13µM | – | 50µM | – | ? | 3.5µM
CC1(C)CC2CC(C)(CN2Cc2cccc([N+](=O)[O-])c2)C1 (stereo not drawn) | · | – | ? | – | ? | 20µM
N#Cc1cccc(N=c2ssnc2Cl)c1 | 0.89µM | – | 28µM | -77 | ? | 13µM
Cc1cn2c(=O)c(S(=O)(=O)NCc3ccccc3Cl)c(C)nc2s1 | – | · | – | · | – | –
COCCn1c(=O)c(-c2ccccc2)nc2cnc(OC)nc21 | –[0.501 µM] | · | · | · | · | ·
O=C(N/N=C\c1ccco1)c1cncc(Br)c1 | – | – | – | · | · | ·
COc1ccc(-n2nnnc2SCC(=O)NCc2ccco2)cc1OC | 50.1µM | – | ? | · | – | –
Nc1nc(-c2ccc3c(c2)OCCO3)c(CC(=O)O)s1 | · | – | – | – | – | –
CCc1ccccc1NC(=O)N1CCOc2ccccc21 | – | · | ? | · | – | –
CCOc1ccc(CCNC(=O)CCc2c(C)nc3cc(-c4ccccc4OC)nn3c2C)cc1 | ? | · | – | · | – | –
CCC1C(=O)CC2CCN3C(=O)CCC1C23 (stereo not drawn) | · | · | · | · | – | –
O=C(Nc1ccc(C(=O)N2CCCc3ccccc32)cc1)c1cccs1 | – | – | – | – | – | 100µM
Cc1cc(C)cc(NC(=O)C2CCN(c3cc(C)nc4c(-c5ccc(Cl)cc5)c(C)nn34)CC2)c1 | – | · | – | · | – | –
CCCc1nc(SC)ncc1C(=O)N1CCN(c2ccc(Cl)cc2)CC1 | – | · | – | · | – | –
O=C(NCc1cccc(Cl)c1)c1ccc(NC(=O)N2CC3CCCN3c3ccccc32)cc1 (stereo not drawn) | 10µM | · | ? | · | – | ?
CCOc1ccccc1NC(=O)c1c(C)cc(C)nc1SCC(=O)c1cccc(OC)c1 | – | · | – | · | – | –
CCn1c(SCC(=O)NC(C)(C)C)nnc1-c1ccccn1 | 56µM | · | ? | – | – | –
O=C(/C=C/c1ccc(Cl)cc1Cl)N1CCN(c2ccccc2[N+](=O)[O-])CC1 | 40µM | ? | ? | – | ? | ?
Cc1cccc(Cn2c(SCc3ccc(C(=O)NCCc4ccccc4)cc3)nc3ccncc32)c1 | ? | · | – | · | – | –
O=C(Oc1ccc(C(=S)N2CCOCC2)cc1)c1cccc([N+](=O)[O-])c1 | 22.4µM | – | – | – | – | –
COc1ccc(S(=O)(=O)Oc2cc(C(=S)N3CCOCC3)ccc2OC)cc1 | 35.5µM | · | – | – | – | –
Cc1cc(C)c(NC(=O)CSc2nnc(-c3ccccn3)n2N)c(Cl)c1 | – | 28.2µM | 14.1µM | – | – | 44.7µM
CC(=O)N1c2ccc3ccccc3c2C2C=CCC2C1c1ccc(Br)cc1 (stereo not drawn) | ? | – | ? | · | · | ·
Cc1ccc(CC(=O)Nc2ccc(C(=O)N3CCOCC3)cc2)cc1 | 18µM | · | – | – | – | –
